Compounds with a hit are over-represented: about 2.5% of the library has one in this group of screens.
MBD2 inh = inhibitors of MBD2 binding to methylated DNA, primary screen, biochemical, TR-FRET, DNA-binding domain, human | 370,000 tested, 0.31% active | MBD2 binding to methylated oligonucleotide | AID 686964, 2013 | Methyl-CpG-binding domain protein 2 (Homo sapiens), Q9UBB5 | inhibition, % at 4.4 µM; in the data active = inhibition above about 13%
LEDGF integ inh = blockers of LEDGF/p75-dependent integrase strand transfer – biochemical, TR-FRET, high throughput, primary screen; 370,000 tested, 0.64% active; HIV-1 integrase (with human LEDGF/p75); TR-FRET IN-LEDGF/p75 DNA integration, Eu/Cy5; AID 743269, 2014; inhibition, % at 3.7 µM;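 active = inhibition above the screen-wide mean plus 3 SD, cut at about 13% in these data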;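 note: signal is the Cy5 over europium emission ratio at 671 and 618 nm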
UHRF1 MBD2 ctr = UHRF1 methylated DNA binding inhibitors, primary screen, counter-screen for MBD2 inhibitor project, biochemical, TR-FRET, human UHRF1, single concentration; UHRF1 binding to methylated oligo; inhibition, % at 4.4 µM; 370,000 tested, 0.75% active; AID 687016, 2013; in the data active = inhibition above about 21%;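 note: UHRF1 SRA domain binding a hemimethylated CpG hairpin DNA probe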
PRMT1 FP inh = PRMT1 methyltransferase inhibitors, primary screen, biochemical, fluorescence polarization; recombinant PRMT1, activity-based probe fluorescence polarization; inhibition, % at 2.79 µM; 370,000 tested, 1.3% active; AID 652257, 2013;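 active = inhibition above about 21% made by adding two undisclosed values, limit read from the data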
Target sequence (Q99873 whole entry, looked up): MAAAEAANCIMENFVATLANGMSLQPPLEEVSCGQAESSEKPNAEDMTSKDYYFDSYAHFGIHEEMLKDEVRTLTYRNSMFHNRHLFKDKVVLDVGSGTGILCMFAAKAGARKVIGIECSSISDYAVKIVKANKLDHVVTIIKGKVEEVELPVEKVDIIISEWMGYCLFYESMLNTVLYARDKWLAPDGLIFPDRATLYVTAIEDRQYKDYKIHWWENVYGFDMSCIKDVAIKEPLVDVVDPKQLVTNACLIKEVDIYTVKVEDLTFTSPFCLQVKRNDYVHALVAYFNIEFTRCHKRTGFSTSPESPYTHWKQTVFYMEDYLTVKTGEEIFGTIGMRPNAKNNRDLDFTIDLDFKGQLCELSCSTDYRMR
Each line names hits and unclear results; the compound was inactive in the other large screens.

Cc1ccc(NC(=O)c2ccc(=O)[nH]n2)cc1S(=O)(=O)Nc1ccc(SC(F)F)cc1	PRMT1 FP inh 46
Clc1ccc(-c2nc3cnccn3c2Nc2ccc3c(c2)OCO3)cc1	none
CC1CCN(C(=O)c2ccc(S(=O)(=O)N3CCCC3)cc2)CC1	UHRF1 MBD2 ctr 41
O=C(c1cc(-c2ccncc2)nc2ccccc12)N1CCOCC1	none
O=C(CCNc1ccc(Cc2ccncc2)cc1)c1ccc([N+](=O)[O-])cc1	PRMT1 FP inh 36.1
COc1ccc(NC(=O)/C(Cl)=C(/Cl)S(=O)(=O)Cc2ccccc2)cn1	PRMT1 FP inh 24
COCC(=O)N1CCC(Oc2ccc(C(=O)NC3CCOC(C)(C)C3)cc2)CC1 (stereo not given)	none
NC(=O)C1CCN(C2=C(Cl)C(=O)c3ccccc3C2=O)CC1	PRMT1 FP inh 25
CN(Cc1ccccc1)C(=O)COC(=O)c1ccccc1SCC(=O)N1CCCC1	none
COc1ccc(-c2nc3c(C)cc(Br)cn3c2Cc2cccc(Cl)c2)cc1OC	UHRF1 MBD2 ctr 21.6
COc1ccc(NC(=O)COC(=O)c2cccn2C)cc1S(=O)(=O)N1CCCCC1	none
COc1ccc(S(=O)(=O)N[C@H]2CC[C@H](CCNC(=O)c3ccccc3F)O[C@@H]2CO)cc1	none
Cc1ccc(C)c(N2CCN(CCCc3ccccc3)CC2)c1	none
CC(C)(C)Cc1c(-c2cccc(Cl)c2)nc2ccc(Cl)cn12	UHRF1 MBD2 ctr 23
CC1=C(C#N)C(=O)NC(=O)/C1=C\c1ccc(-c2cc(C)c(C)cc2[N+](=O)[O-])o1	PRMT1 FP inh 40
Cc1ccc(NC(=O)C2C3C=CC(O3)C2C(=O)O)cc1C (stereo not given)	none
O=C1CC(N2CCC(c3nc4ccccc4s3)CC2)C(=O)N1Cc1ccccc1 (stereo not given)	PRMT1 FP inh 24
COc1ccc(-c2nc3cnccn3c2Nc2ccc(C)cc2)cc1	none
CCCCn1c(N)c(N(CCOC)C(=O)c2ccc(C)o2)c(=O)[nH]c1=O	UHRF1 MBD2 ctr 22
CC1=C(C(=O)N(C)C)CC(CC(=O)NCCCN(C)C)C(=O)N1CCC1=CCCCC1 (stereo not given)	UHRF1 MBD2 ctr 21
CC1=C(C(=O)N(C)C)CC(CC(=O)NCCc2ccccn2)C(=O)N1CCCN1CCCC1=O (stereo not given)	UHRF1 MBD2 ctr 25
Cc1[nH]n(-c2cccc(Cl)c2)c(=O)c1-c1ccccc1	UHRF1 MBD2 ctr 39
CN(C)CCNc1nc(-c2ccco2)c2c(c1C#N)CC(C)(C)OC2	none
Cc1cc(S(=O)(=O)N2CCCOC2CNC(=O)C(=O)NCc2ccco2)ccc1F (stereo not given)	UHRF1 MBD2 ctr 56
COc1ccc2c(c1)-c1nc(/N=C/c3c(O)ccc4ccccc34)sc1CC2	PRMT1 FP inh 21
CCOC(=O)c1ccc(NC(=S)N2CCN(S(C)(=O)=O)CC2)cc1	none
CC1=CC(c2ccccc2)=NS(=O)(=O)N1	none
CN[C@@H](CO)C(=O)NC[C@H]1O[C@@H](n2cc(C)c(=O)[nH]c2=O)C[C@@H]1O	none
Oc1ccc(/C=N/Nc2ccc(C(F)(F)F)cn2)cc1	none
COc1ccc(NS(=O)(=O)c2cc(NC(=O)c3ccc(=O)[nH]n3)ccc2N2CCOCC2)cc1	UHRF1 MBD2 ctr 29
Cc1ccc(-c2cc(C(=O)N3CCOCC3)c3ccccc3n2)cc1	UHRF1 MBD2 ctr 26.8
CNc1cccccc1=S	LEDGF integ inh 23, PRMT1 FP inh 26
C=CCn1c(-c2ccc(S(=O)(=O)N3CCOCC3)cc2)csc1=Nc1ccccc1	none
Oc1ccc2ccccc2c1/C=N/c1nccs1	none
COc1ccc(C2=NN(C(=O)COc3ncnc4ccccc34)C(c3ccco3)C2)cc1 (stereo not given)	none
CCOCC(=O)Nc1ccc([N+](=O)[O-])cc1C	none
O=C(CCCn1c(=S)[nH]c2ccccc2c1=O)NCCSCc1ccccc1	none
CC(C)CC(=O)Nc1cccc(C(C)O)c1 (stereo not given)	UHRF1 MBD2 ctr 21
COc1cccc(CNC(=O)C2CSC3(C)CCC(=O)N23)c1 (stereo not given)	none
CCN(CC)C1CC(=O)N(c2ccc(Br)cc2)C1=O (stereo not given)	PRMT1 FP inh 46
Cc1cc(C)nc(Nc2nc(-c3ccccc3)cs2)n1	none
CCn1c(C)cs/c1=N\S(=O)(=O)c1ccccc1	none
COc1ccc(N=Cc2sc(O)c3ccccc23)cc1	none
O=Nc1ccc(Cl)cn1	none
O=c1c2ccccc2n(Cc2ccno2)n1[C@@H](Cc1ccccc1)Cn1cc(-c2ccc(-c3ccccc3)cc2)nn1	none
O=C(Nc1cccc(Cl)c1)O[C@@H]1CC[C@@]23CCCN2C(=O)CCC[C@H]3C1	none
O=C(O)c1ccc(S(=O)(=O)Nc2ccc(O)c(Sc3nc4ccccc4s3)c2)cc1	PRMT1 FP inh 22
CCCCN(C)C(=O)C1CCN(c2ccc(S(=O)(=O)N3CCOCC3)cc2[N+](=O)[O-])CC1	none
CC(=O)/C=C/n1c(=S)oc2ccccc21	PRMT1 FP inh 23
S=c1[nH]nc(COc2ccccc2)n1/N=C/c1ccccc1Cl	PRMT1 FP inh 23
COc1cccc(NC(=O)c2cccc(C)c2[N+](=O)[O-])c1	UHRF1 MBD2 ctr 62
Cc1ccccc1C(=O)NC1CCSC1=O (stereo not given)	none
Cc1cc(C)c2nc3sc(C(=O)N4CCOCC4)c(N)c3cc2c1	UHRF1 MBD2 ctr 37
CCc1ccc(O)c(N=Cc2cccc(C)c2O)c1	none
CC(=O)NN1C(=O)/C(=C/c2ccc(Br)o2)SC1=S	PRMT1 FP inh 25
COc1ccccc1CNC(=O)c1ccc(-c2ccccc2)cc1	UHRF1 MBD2 ctr 26.2
C[C@@H]1CN([C@@H](C)CO)C(=O)CCCn2nncc2CO[C@H]1CN(C)C(=O)Nc1ccnc(N2CCOCC2)c1	none
c1ccc(Cn2c(SCC3CCC3)nnc2-c2cccnc2)cc1	none
CC(NC(=O)c1ccc(S(=O)(=O)N(C)C)cc1)c1ccccc1 (stereo not given)	UHRF1 MBD2 ctr 21
COCCNc1oc(/C=C/c2cccs2)nc1S(=O)(=O)c1ccccc1	UHRF1 MBD2 ctr 53
